# Experimental data from PMC8384837, “Expanding the binding specificity for RNA recognition by a PUF domain”.
# Legend:
# Experiment in all cases: yeast three-hybrid, YBZ-1, SC-Leu-His + 0.5 mM 3-AT, 4 days
# Details in all cases: tags: N-Gal4 AD-HA kept; label: inside an RPR1-promoter hybrid RNA with tandem MS2 sites; ssRNA
# PUM1 PUF domain R5-RRM = PUM1 PUF domain R5-RRM (Homo sapiens, UniProt Q14671 828-1176, C1007R;Q1011M)
# How it was run: (§1)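 Matching RNA elements and Pumilio-1 PUF domain libraries, randomized at the three base-contacting residues of every repeat, were co-expressed from a centromeric plasmid in strain YBZ-1 (LexA–MS2 coat fusion, HIS3 reporter). The repeat regions were PCR-amplified and Illumina-sequenced from cells grown four days on SC-Leu (input) or SC-Leu-His + 0.5 mM 3-AT (selection). The interaction score is the log change in variant frequency from input to selection. It is computed in log2, with a pseudocount of 1 for absent variants.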
# PUM1 PUF domain R1-NFS = PUM1 PUF domain R1-NFS (Homo sapiens, UniProt Q14671 828-1176, S863N;R864F;Q867S)
# How it was run: as §1
# PUM1 PUF domain R3-DWV = PUM1 PUF domain R3-DWV (Homo sapiens, UniProt Q14671 828-1176, C935D;R936W;Q939V)
# How it was run: as §1
# PUM1 PUF domain R3-GCK = PUM1 PUF domain R3-GCK (Homo sapiens, UniProt Q14671 828-1176, C935G;R936C;Q939K)
# How it was run: as §1
# PUM1 PUF domain R3-PFD = PUM1 PUF domain R3-PFD (Homo sapiens, UniProt Q14671 828-1176, C935P;R936F;Q939D)
# How it was run: as §1
# PUM1 PUF domain R3-SRK = PUM1 PUF domain R3-SRK (Homo sapiens, UniProt Q14671 828-1176, C935S;Q939K)
# How it was run: as §1
# PUM1 PUF domain R3-YYR = PUM1 PUF domain R3-YYR (Homo sapiens, UniProt Q14671 828-1176, C935Y;R936Y;Q939R)
# How it was run: as §1
# PUM1 PUF domain R2-NYP = PUM1 PUF domain R2-NYP (Homo sapiens, UniProt Q14671 828-1176, Q903P)
# How it was run: as §1
# PUM1 PUF domain R6-AWR = target: T1, PUM1 PUF domain R6-AWR (Homo sapiens, UniProt Q14671 828-1176, N1043A;Y1044W;Q1047R)
# T1 sequence: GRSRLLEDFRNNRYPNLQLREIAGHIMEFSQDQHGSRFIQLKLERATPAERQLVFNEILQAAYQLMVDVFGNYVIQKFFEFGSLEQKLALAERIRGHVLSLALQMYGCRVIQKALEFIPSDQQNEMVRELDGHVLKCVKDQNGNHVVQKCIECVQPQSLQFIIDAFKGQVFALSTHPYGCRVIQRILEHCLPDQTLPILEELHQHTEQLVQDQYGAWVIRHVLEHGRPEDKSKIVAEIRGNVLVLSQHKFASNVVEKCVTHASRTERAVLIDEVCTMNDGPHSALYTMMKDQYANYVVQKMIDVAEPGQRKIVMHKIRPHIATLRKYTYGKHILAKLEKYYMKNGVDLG
# How it was run: as §1
# PUM1 PUF domain R8-MYF = PUM1 PUF domain R8-MYF (Homo sapiens, UniProt Q14671 828-1176, N1122M;Q1126F)
# How it was run: as §1
# Chain of PUM1 PUF domain R3-DWV (Q14671 828-1176 C935D/R936W/Q939V): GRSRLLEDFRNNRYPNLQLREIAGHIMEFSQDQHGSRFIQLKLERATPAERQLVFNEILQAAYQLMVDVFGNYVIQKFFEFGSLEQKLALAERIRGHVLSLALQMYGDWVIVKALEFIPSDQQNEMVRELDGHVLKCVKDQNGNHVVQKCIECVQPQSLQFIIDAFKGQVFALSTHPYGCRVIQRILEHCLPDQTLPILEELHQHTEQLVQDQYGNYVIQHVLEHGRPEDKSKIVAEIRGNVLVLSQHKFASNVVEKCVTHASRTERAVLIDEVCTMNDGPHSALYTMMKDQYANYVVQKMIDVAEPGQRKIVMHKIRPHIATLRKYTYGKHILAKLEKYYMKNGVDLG
# Chain of PUM1 PUF domain R3-GCK (Q14671 828-1176 C935G/R936C/Q939K): as the sequence (Q14671 828-1176 C935D/R936W/Q939V) above, with D108G, W109C, V112K counted along it
# Chain of PUM1 PUF domain R2-NYP (Q14671 828-1176 Q903P): as the sequence (Q14671 828-1176 C935D/R936W/Q939V) above, with Q76P, D108C, W109R, V112Q counted along it
# Chain of PUM1 PUF domain R1-NFS (Q14671 828-1176 S863N/R864F/Q867S): as the sequence (Q14671 828-1176 C935D/R936W/Q939V) above, with S36N, R37F, Q40S, D108C, W109R, V112Q counted along it
# Chain of PUM1 PUF domain R3-YYR (Q14671 828-1176 C935Y/R936Y/Q939R): as the sequence (Q14671 828-1176 C935D/R936W/Q939V) above, with D108Y, W109Y, V112R counted along it
# Chain of PUM1 PUF domain R8-MYF (Q14671 828-1176 N1122M/Q1126F): as the sequence (Q14671 828-1176 C935D/R936W/Q939V) above, with D108C, W109R, V112Q, N295M, Q299F counted along it
sequence,measurement,setting,value
GGCUAGAACUAGUGGAUCCCCCGGCGCCCGGCGGCUCGAGCCCGGGUAAGUGUUAAUAGUCUGCAUGCCGCCGGGCGCCAUGCCUGCAGGUCGACUCUAGAAAACAUG,binding signal,PUM1 PUF domain R5-RRM,4.73 log2 enrichment (interaction score)
GGCUAGAACUAGUGGAUCCCCCGGCGCCCGGCGGCUCGAGCCCGGGUAAGUGUAAAUUGUCUGCAUGCCGCCGGGCGCCAUGCCUGCAGGUCGACUCUAGAAAACAUG,binding signal,PUM1 PUF domain R1-NFS,7.9 log2 enrichment (interaction score)
GGCUAGAACUAGUGGAUCCCCCGGCGCCCGGCGGCUCGAGCCCGGGUAAGUGUAAGUAGUCUGCAUGCCGCCGGGCGCCAUGCCUGCAGGUCGACUCUAGAAAACAUG,binding signal,PUM1 PUF domain R3-DWV,3.22 log2 enrichment (interaction score)
same,binding signal,PUM1 PUF domain R3-GCK,2.22 log2 enrichment (interaction score)
GGCUAGAACUAGUGGAUCCCCCGGCGCCCGGCGGCUCGAGCCCGGGUAAGUGUAAUUAGUCUGCAUGCCGCCGGGCGCCAUGCCUGCAGGUCGACUCUAGAAAACAUG,binding signal,PUM1 PUF domain R3-GCK,2.81 log2 enrichment (interaction score)
same,binding signal,PUM1 PUF domain R3-PFD,4.25 log2 enrichment (interaction score)
same,binding signal,PUM1 PUF domain R3-SRK,2.4 log2 enrichment (interaction score)
GGCUAGAACUAGUGGAUCCCCCGGCGCCCGGCGGCUCGAGCCCGGGUAAGUGUAAAUAGUCUGCAUGCCGCCGGGCGCCAUGCCUGCAGGUCGACUCUAGAAAACAUG,binding signal,PUM1 PUF domain R3-DWV,2.15 log2 enrichment (interaction score)
same,binding signal,PUM1 PUF domain R3-YYR,3.94 log2 enrichment (interaction score)
same,binding signal,PUM1 PUF domain R2-NYP,4.08 log2 enrichment (interaction score)
same,binding signal,PUM1 PUF domain R3-PFD,5.31 log2 enrichment (interaction score)
same,binding signal,PUM1 PUF domain R5-RRM,2.27 log2 enrichment (interaction score)
same,binding signal,PUM1 PUF domain R6-AWR,5.74 log2 enrichment (interaction score)
GGCUAGAACUAGUGGAUCCCCCGGCGCCCGGCGGCUCGAGCCCGGGUAAGCGUAAAUAGUCUGCAUGCCGCCGGGCGCCAUGCCUGCAGGUCGACUCUAGAAAACAUG,binding signal,PUM1 PUF domain R8-MYF,2.53 log2 enrichment (interaction score)
